Screens from PubChem.
HepG2 tox = qHTS for Inhibitors of TGF-b: Cytotox Counterscreen; HepG2 CAGA-GFP viability, ATP luminescence, 18 h; AID 588856, 2011; Potency, µM (series often up to 46.1 µM), inactives show top-dose activity change, negative = cytotoxicity, hits mostly cytotoxic; 410,000 compounds, 0.76% hits
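HepG2 CAGA-GFP cells (1000/well, DMEM with 1% FBS) received compound, then TGF-beta at 500 pg/mL final, and were incubated 18 hours at 37 degrees C. Viability was read by CellTiter-Glo luminescence. Media-only wells were set as complete cell-killing and DMSO as no toxicity.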
TDP1 cell noCPT = qHTS for Inhibitors of human tyrosyl-DNA phosphodiesterase 1 (TDP1): qHTS in cells in absence of CPT; DT40 Tdp1-/- hTDP1 cells, no CPT, ATP luminescence, 48 h; Potency, µM (highest dose often 46.2 µM), inactives show at the top dose activity change, negative = growth inhibition, hits mostly inhibitors; 420,000 compounds, 15% hits; further: on the % scale 0 is the no-effect control and ±100 the full control effect; nearly all actives have a fitted effect of over 55% in size
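Compound effects on proliferation are scored in DT40 Tdp1-/-;hTDP1 cells in the absence of CPT. ATP levels (CellTiter-Glo luminescence) are recorded after a ≥48 hr, 37 °C incubation.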
TDP1 cell CPT = qHTS for Inhibitors of human tyrosyl-DNA phosphodiesterase 1 (TDP1): qHTS in cells in presence of CPT; chicken DT40 Tdp1-/-;hTDP1 cells + 20 nM CPT, ATP luminescence, 48 h; Potency, µM (highest dose often 46.2 µM), for inactives: at the highest dose activity change, negative = growth inhibition, most hits filed as inhibitors; 420,000 compounds, 12% hits; AID 686979, 2013; further: on the % scale 0 is the no-effect control and ±100 the full control effect; nearly all actives have a fitted effect of over 55% in size
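Cell growth measured by CellTiter-Glo luminescence after a minimum 48 h, 37 C compound exposure with 20 nM CPT in Tdp1-knockout DT40 cells stably expressing hTDP1, seeded 400/well; qHTS titration format.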
HT1080 IDH1KD tx = qHTS for induction of synthetic lethality in tumor cells producing 2HG: qHTS for the HT-1080-IDH1KD cell line; HT-1080 IDH1 knockdown viability, ATP luminescence, 48 h; Potency, µM (top dose mostly 46.1 µM), inactives show at the highest dose activity, negative = toxicity, most hits filed as cytotoxic; 360,000 compounds, 2% hits; AID 686971, 2013;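 further: 0% = DMSO wells and -100% = cell-free medium wells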
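Assay cells: HT-1080 with IDH1 knockdown, 750 per well, RPMI/5% FBS. Exposure: 48 h at 37 °C following 2 h pre-incubation. Read: CellTiter-Glo luminescence; fitted concentration-response, curve class assigned.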
HT1080NT lethal = qHTS for induction of synthetic lethality in tumor cells producing 2HG: qHTS for the HT-1080-NT fibrosarcoma cell line; HT-1080-NT fibrosarcoma viability, CellTiter-Glo ATP luminescence, 48 h; Potency, µM (top dose mostly 46.1 µM), for the others: top-dose activity, negative = less viability, usual class: cytotoxic; 360,000 compounds, 1.6% hits;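 further: NT is the 2HG producing partner of a matched IDH1 knockdown line; 0% = DMSO-treated cells and -100% = media-only wells without cells; nearly all actives have a fitted effect of over 55% in size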
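Read-out is CellTiter-Glo luminescence after 10 minutes at room temperature, following 48 hours' compound treatment of HT-1080-NT cells (750 cells/well, RPMI, 5% FBS, 37 degrees C).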
TGFb inhibitor = qHTS for Inhibitors of TGF-b; HepG2 CAGA-GFP TGF-b/SMAD3 reporter, GFP fluorescence, 18 h; TGF-beta stimulated, 500 pg/mL final; Potency, µM (top dose mostly 46.1 µM), for the others: at the highest dose activity, negative = inhibition, most hits filed as inhibitors; 410,000 compounds, 1.2% hits; AID 588855, 2011; further: on the % scale 0 is the no-effect control and ±100 the full control effect; nearly all actives have a fitted effect of over 65% in size
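HEPG2 CAGA-GFP cells (1000/well, DMEM with 1% FBS) were pre-incubated 2 h at 37 degrees C, given compound by pin tool, then stimulated with TGF-beta at 500 pg/mL final for 18 h before per-cell GFP fluorescence imaging.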
* marks the source's active call; other numbers are inactive results; u = inconclusive; x = no result shown; ! = not confirmed by another sample; [ ] = another dose, or the depositor's remark. Rows were chosen to be rich in hits. Some 17% of all compounds tested hit in one or more screens of this group. The call rests on the fitted dose curve; in most records, active means well fitted curve in the direction sought with a large enough effect; inconclusive means small, poorly fitted or top-dose-only effect, or another doubt; inactive means no such curve, though single readings can be large; an effect the other way counts as inactive or inconclusive. Potency means the concentration at half of the fitted maximal effect.

SMILES	HepG2 tox	TDP1 cell noCPT	TDP1 cell CPT	HT1080 IDH1KD tx	HT1080NT lethal	TGFb inhibitor
COc1cc(C2NC(=O)CCC2[N+](=O)[O-])cc(Br)c1OC (stereo unspecified)	0%	1%	-6%	2%	12%	0%
CN1CCn2cnc(C(=O)N3CCN(c4ccccc4)CC3)c2C1=O	-3%	-1%	2%	0%	17%	0%
CCCCn1c(-c2ccc(S(=O)(=O)N3CCOCC3)cc2)csc1=Nc1ccccc1	0%	15µM*	13µM*	x	x	-6%
COc1ccccc1N(C1=NCCCS1)S(=O)(=O)c1ccc(C(C)(C)C)cc1	-3%	23µM*	21µM*	-3%	-4%	3%
Cc1ccc(Nc2nc(Cl)nc(N(C)C#N)n2)cc1	-59%	23µM*	u	u	u	0%
CN(C(=O)C(C)(C)C)c1ccc(OCC(=O)N2CCc3ccccc3C2)cc1	-8%	16µM*	u	-29%	u	-4%
COc1cccc(CN(C(=O)c2oc3cc(C)ccc3c2C)C2CCS(=O)(=O)C2)c1 (stereo unspecified)	-14%	18µM*	u	x	x	-14%
O=C(Nc1ncc(Cc2ccc(Cl)cc2Cl)s1)c1ccc([N+](=O)[O-])cc1	14%	18µM*	18µM*	-1%	-6%	14%
Cc1cccc2cc(CN(Cc3nnnn3C3CCCC3)C3CCCCC3)c(=O)[nH]c12	-4%	u	21µM*	-1%	-11%	-1%
COc1ccc2[nH]cc(CCNc3ncnc4ccc(-c5ccccc5C#N)cc34)c2c1	x	18µM*	u	x	x	x
O=C(Nc1ccc(N2CCOCC2)cc1)c1ccc2nc(-c3ccco3)c(-c3ccco3)nc2c1	-3%	u	-26%	4%	-29%	-4%
Cc1ccc(S(=O)(=O)N(CC(=O)N2CCc3ccccc3C2)c2ccc(C)c(C)c2)cc1	-10%	18µM*	16µM*	x	x	u
CCCNC(=O)C1(C)CCCN(Cc2ccc(-c3ccccc3)cc2)C1 (stereo unspecified)	-24%	5.8µM*	6.5µM*	u	u	2%
Oc1ccccc1/C=N/Nc1nccnc1Cl	-31%	2.9µM*	4.6µM*	u	u	0%
CCN1CCN(CCCNC(=O)c2cc3cc4ccc(OC)cc4nc3o2)CC1	-29%	u	-6%	-15%	-20%	-16%
CCn1cc(CN2CCCC(CO)(Cc3ccc(F)cc3)C2)c2ccccc21 (stereo unspecified)	-45%	u	u	18µM*	u	u
CCOC(=O)c1c(NC(=S)N2CCCCC2)sc2c1CCN(C(=O)OCC)C2	-61%	u	u	u	u	u
Cc1cccc(C(=O)Nc2nnc(S(=O)(=O)N3CCCc4ccccc43)s2)c1	-39%	16µM*	u	x	x	u
CCOC(=O)c1sc2ncn(CC(=O)Nc3ccc(OCC)cc3)c(=O)c2c1C	-2%	-2%	2%	x	x	-2%
CCc1ccc(-n2c(SCC(=O)NC3CCS(=O)(=O)C3)nc3ccccc3c2=O)cc1 (stereo unspecified)	1%	5%	-3%	2%	5%	2%
CCn1c(=O)n(CC)c2cc(N3CCCC3)c(NC(=O)c3ccc(OC)c(Br)c3)cc21	-46%	12µM*	16µM*	0%	-13%	12%
COc1ccc(CC(=O)Nc2cccc(/C(C)=N/NC(=O)c3cccc([N+](=O)[O-])c3)c2)cc1	-4%	u	-26%	-16%	-8%	6%
Cc1cccc(N2CCN(C(=O)CCCOc3ccccc3)CC2)c1C	-26%	u	u	-3%	-19%	0%
CCOc1ccc2oc(C(=O)N3CCN(c4ccccn4)CC3)c(C)c2c1	-9%	-27%	-27%	-8%	-1%	-9%
COc1ccc(CNC(=O)C2CCN(S(=O)(=O)N3CCC4(CC3)OCCO4)CC2)c(OC)c1	8%	-26%	u	16µM*	u	-6%
SMILES	HepG2 tox	TDP1 cell noCPT	TDP1 cell CPT	HT1080 IDH1KD tx	HT1080NT lethal	TGFb inhibitor
CCN(CC)CCSc1nnc2c3ccccc3n(CCc3ccccc3)c2n1	-12%	u	u	-18%	-21%	-10%
Cc1cc(NC(=O)C2CCCN(S(=O)(=O)c3cccc4nonc34)C2)ccc1Br (stereo unspecified)	2%	16µM*	u	x	x	9%
O=c1[nH]c(SCC2CCCCO2)nc2ccccc12 (stereo unspecified)	0%	-16%	u	-29%	-30%	2%
COc1cc(OC)cc(C(=O)NNC(=O)C(CCC(N)=O)NS(=O)(=O)c2ccc(Cl)cc2)c1 (stereo unspecified)	2%	18%	-12%	1%	6%[9.24 µM]	3%
O=C(N/N=C/C=C/c1ccccc1[N+](=O)[O-])c1cccs1	-27%	8.2µM*	u	19%	13%	-7%
COc1ccc(Cl)cc1NC(=O)Cn1ncc2c3ccccc3n(Cc3ccccc3)c2c1=O	-10%	15µM*	u	x	x	-8%
COc1cccc(-c2ncc3ccccc3c2COC(=O)c2ccccc2C(=O)O)c1	0%	u	-26%	16%	5%	-9%
CCOC(=O)c1c(CN2CCOCC2)n(-c2ccccc2)c2cc(Br)c(O)cc12	-17%	18%	-16%	-8%	6%	-6%
COc1ccc(C(=O)N/N=C/c2c[nH]c3ccccc23)cc1	-28%	2%	0%	1%	0%	10%
COC(=O)c1ccc(-c2cc3onc(-c4ccccc4)c3c(=O)n2C)cc1	1%	u	23µM*	11%	15%	5%
CCOC(=O)C1CCCN(S(=O)(=O)c2cc3c4c(c2)CCC(=O)N4CCC3)C1 (stereo unspecified)	-5%	21µM*	23µM*	-24%	-28%	-13%
